Laboratory results published in PubChem BioAssay (Tox21).
Inconclusive results are not listed. Activity calls are given as the source filed them. Unless noted, calls follow the shape of the dose curve; as a rule, active = well fitted curve in the direction sought with a large enough effect in the repeat runs; inconclusive = weak or mixed curves; inactive = no such curve, though single readings can be large; an effect the other way counts as inactive or inconclusive.

Assays:
[1] = qHTS assay to identify small molecule antagonists of the estrogen receptor alpha (ER-alpha) signaling pathway using the BG1 cell line in the presence of 0.1 nM 17-beta-estradiol - cell viability counter screen (AID 1259241); also: nearly all actives have a fitted effect of over 40% in size
How it was run: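 CellTiter-Fluor read (30 min, 37C) on ER-alpha/ERE-luc VM7Luc4E2 cells; 22 hr compound treatment; agonist 0.1 nM E2 final; same-well multiplex.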

[2] = qHTS assay to identify small molecule antagonists of the androgen receptor (AR) signaling pathway using the MDA cell line in the presence of 0.5 nM R1881 - cell viability counter screen (AID 1259242); also: nearly all actives have a fitted effect of over 45% in size
How it was run: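 MDA-kb2 cells (human breast carcinoma, stably carrying MMTV-luciferase reporter) were exposed to compounds with 0.5 nM R1881 (final) for 16 hr at 37C, 0% CO2; viability then read as live-cell protease fluorescence (CellTiter-Fluor, 30 min) in the same wells.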

[3] = target: Estrogen receptor (Homo sapiens) (UniProt P03372); experiment: qHTS assay to identify small molecule antagonists of the estrogen receptor alpha (ER-alpha) signaling pathway using the BG1 cell line in the presence of 0.1 nM 17-beta-estradiol (AID 1259244); also: nearly all actives have a fitted effect of over 50% in size
How it was run: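 VM7Luc4E2 cells (endogenous full-length ER-alpha, stable 4xERE-luciferase) were grown 5 days in phenol red-free medium with charcoal-stripped FBS, then exposed 22 h at 37C to compounds plus 0.1 nM (final) 17beta-estradiol; ONE-Glo luminescence read-out.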

[4] = qHTS assay to identify small molecule HDAC inhibitors (AID 1259364); also: top concentration of the series differs between compounds; nearly all actives have a fitted effect of over 45% in size
How it was run: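 Wild-type HCT-116 cells were plated overnight, exposed to compounds for 2 h at 37 °C, then given HDAC-Glo class I/II luminogenic reagent for 30 min at room temperature before luminescence was read.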

[5] = qHTS assay to identify small molecule HDAC inhibitors - cell viability counter screen (AID 1259365); also: series mostly up to about 92 µM; nearly all actives have a fitted effect of over 50% in size
How it was run: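 To flag cytotoxic hits, 1,500 wild-type HCT-116 cells per well, plated the day before, receive test compounds for 2hr at 37 C before CellTiter-Glo reagent and a luminescence read.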

[6] = qHTS assay to identify small molecule agonists of the sonic hedgehog signaling (Shh) pathway - cell viability counter screen (AID 1259366); also: nearly all actives have a fitted effect of over 50% in size
How it was run: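 Fluorescence from CellTiter-Fluor reports live cells in this counter screen. NIH/3T3-derived Gli1-Luc reporter cells receive test compounds for 24hr at 37C; reagent goes in at 23hr.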

[7] = qHTS assay to identify small molecule antagonists of the sonic hedgehog signaling (Shh) pathway - cell viability counter screen (AID 1259367); also: nearly all actives have a fitted effect of over 55% in size
How it was run: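 NIH/3T3-derived Gli1-Luc reporter cells (2,000 per well) rested 4 hr at 37 C, then received DMSO compounds plus conditioned medium. After 23 hr of treatment, CellTiter-Fluor was added for 1 hr at 37C and fluorescence read.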

[8] = qHTS assay to identify small molecule agonists of the sonic hedgehog signaling (Shh) pathway (AID 1259368; calls by dose curve; also: series mostly up to about 92 µM; nearly all actives have a fitted effect of over 15% in size)
How it was run: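 NIH/3T3-derived 3T3Gli1-Luc cells carrying a stably integrated Gli1 response element–firefly luciferase reporter were plated, left 4 hr at 37 C, then given compounds in DMSO for 24 hr. Luminescence was read 30 min after adding luciferase reagent.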

[9] = qHTS assay to identify small molecule antagonists of the sonic hedgehog signaling (Shh) pathway (AID 1259369; calls by dose curve; also: nearly all actives have a fitted effect of over 45% in size)
How it was run: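 NIH/3T3-derived 3T3Gli1-Luc cells with stably integrated Gli1-Luc reporter were preincubated 4hr at 37 C, then given compounds in DMSO plus Shh conditioned medium and incubated 24hr. Firefly luciferase luminescence read after 30min reagent at room temperature.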

[10] = target: Estrogen receptor beta (Homo sapiens) (UniProt Q92731); experiment: qHTS assay to identify small molecule agonists of the estrogen receptor beta (ER-beta) signaling pathway (AID 1259377; active = well fitted activation curve with a large enough effect in the signal ratio in the repeat runs, not every such curve was filed as active; the % refers to the signal ratio)
How it was run: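 Screening used GripTite ER-beta-UAS-bla cells held in 2% charcoal-stripped FBS medium. After overnight (16 hr) compound incubation at 37C, beta-lactamase activity was detected with a FRET substrate by fluorescence.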

[11] = target: Estrogen receptor beta (Homo sapiens) (UniProt Q92731); experiment: qHTS assay to identify small molecule antagonists of the estrogen receptor beta (ER-beta) signaling pathway (AID 1259378; active = well fitted inhibition curve with a large enough effect in the signal ratio in the repeat runs, not every such curve was filed as active; the % refers to the signal ratio)
How it was run: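 ER-beta-UAS-bla HEK293T (GripTite) cells in 2% charcoal-stripped FBS medium were preincubated 6 hr at 37C, dosed with compound, then stimulated with 1 nM E2 (final) for 16 hr; beta-lactamase reporter read by B/G FRET fluorescence after 2 hr substrate loading.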

[12] = qHTS assay to identify small molecule agonists of the androgen receptor (AR) signaling pathway in the presence of an antagonist - cell viability counter screen (AID 1259379); also: series mostly up to about 92 µM; nearly all actives have a fitted effect of over 25% in size
How it was run: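 MDA-kb2 human breast carcinoma cells (stable MMTV-luciferase, AR/GR responsive) were seeded 3,000 cells/well, pre-incubated 5 hr at 37C without CO2, then given 3.0uM nilutamide and compounds at 15 concentrations for 16 hr. Viability was read by CellTiter-Fluor fluorescence.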

[13] = qHTS assay to identify small molecule agonists of the estrogen receptor beta (ER-beta) signaling pathway - cell viability counter screen (AID 1259380); also: nearly all actives have a fitted effect of over 30% in size
How it was run: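 ER-beta-UAS-bla HEK293T cells in medium with 2% charcoal-stripped FBS were preincubated 6 hr at 37C, dosed with compound in DMSO for 16 hr, then after the bla read, CellTiter-Glo was added for 30 min at room temperature; luminescence recorded.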

[14] = qHTS assay to identify small molecule antagonists of the estrogen receptor beta (ER-beta) signaling pathway - cell viability counter screen (AID 1259382); also: series mostly up to about 92 µM; nearly all actives have a fitted effect of over 55% in size
How it was run: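 ER-beta-UAS-bla HEK293T cells (2,000/well, 2% charcoal-stripped FBS) were pre-incubated 6 hr at 37C, then given compound plus 1nM final 17-beta-estradiol for 16 hr. Viability was read in the same wells by CellTiter-Glo luminescence after 30 min at room temperature.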

[15] = target: Estrogen receptor (Homo sapiens) (UniProt P03372); experiment: qHTS assay to identify small molecule agonists of the estrogen receptor alpha (ER-alpha) signaling pathway in the presence of an antagonist (AID 1259383; calls by dose curve; also: top concentration of the series differs between compounds; nearly all actives have a fitted effect of over 15% in size)
How it was run: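 VM7Luc4E2 cells (endogenous full-length ER-alpha, 4×ERE-luciferase) were precultured 5 days in phenol red-free medium with 10% charcoal-stripped FBS, given 10.0nM ICI-182,780 (final), then treated with compounds at 15 concentrations for 22hr at 37C; luminescence read with ONE-Glo.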

[16] = qHTS assay to identify small molecule agonists or antagonists of the thyroid stimulating hormone receptor (TSHR) signaling pathway - wild type cell line counter screen (AID 1259384; calls by dose curve)
How it was run: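 Wild-type HEK293 cells were plated 18 h at 37 C/5% CO2, pin-dosed with compound plus Ro20-1724 medium, held 30 min at room temperature, then given cAMP-d2 and anti-cAMP-cryptate; fluorescence was read after 1 h. Fifteen concentrations, triplicate.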

[17] = target: Thyrotropin receptor (Homo sapiens) (UniProt P16473); experiment: qHTS assay to identify small molecule antagonists of the thyroid stimulating hormone receptor (TSHR) signaling pathway (AID 1259385; calls by dose curve; also: nearly all actives have a fitted effect of over 20% in size)
How it was run: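 TSHR-HEK293 cells were plated and held 18 h at 37C/5% CO2, then given compound plus Ro20-1724 and stimulated with TSH at 1.5 ng/mL final. After 30 min at room temperature, cAMP was detected with cAMP-d2/anti-cAMP-cryptate (1 h) by fluorescence.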

[18] = qHTS assay to identify small molecule agonists of the estrogen receptor alpha (ER-alpha) signaling pathway in the presence of an antagonist - cell viability counter screen (AID 1259386); also: series mostly up to about 92 µM; nearly all actives have a fitted effect of over 30% in size
How it was run: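 VM7Luc4E2 cells (endogenous full-length ER-alpha, 4×ERE-luciferase) were held 5 days in phenol red-free medium with 10% charcoal-stripped FBS, plated, then given 10.0nM ICI-182,780 and compounds at 15 concentrations for 22hr at 37C; viability read by CellTiter-Fluor fluorescence.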

[19] = qHTS assay to identify small molecule phospholipidosis (PLD) inducers (AID 1259344; active = well fitted curve in the direction sought with a large enough effect; an effect the other way counts as inactive or inconclusive)
How it was run: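 HepG2 cells on collagen I, attached 4 h at 37 C, were co-treated with compound and LipidTOX Red dye for 24 h at 37 C, then fixed with paraformaldehyde plus Hoechst 33342 and imaged by high-content microscopy for phospholipid accumulation.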

Measured: Potency

Chain of Estrogen receptor (Homo sapiens) (P03372 whole entry, looked up): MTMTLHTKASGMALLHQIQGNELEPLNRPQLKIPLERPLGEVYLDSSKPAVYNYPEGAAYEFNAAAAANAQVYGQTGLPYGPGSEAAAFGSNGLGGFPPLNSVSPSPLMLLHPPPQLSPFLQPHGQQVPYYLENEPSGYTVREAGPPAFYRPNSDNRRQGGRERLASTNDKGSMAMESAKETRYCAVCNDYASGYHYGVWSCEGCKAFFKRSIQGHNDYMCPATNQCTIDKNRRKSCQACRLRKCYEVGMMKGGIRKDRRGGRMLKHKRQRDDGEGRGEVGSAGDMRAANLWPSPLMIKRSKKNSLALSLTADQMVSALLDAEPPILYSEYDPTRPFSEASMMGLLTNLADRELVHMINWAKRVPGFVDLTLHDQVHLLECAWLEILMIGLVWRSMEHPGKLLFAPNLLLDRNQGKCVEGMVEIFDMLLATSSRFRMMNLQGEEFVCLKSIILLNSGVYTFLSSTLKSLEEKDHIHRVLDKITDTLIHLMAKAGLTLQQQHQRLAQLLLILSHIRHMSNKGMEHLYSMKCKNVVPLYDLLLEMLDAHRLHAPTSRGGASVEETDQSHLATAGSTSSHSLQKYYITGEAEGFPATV
Chain of Thyrotropin receptor (Homo sapiens) (P16473 whole entry, looked up): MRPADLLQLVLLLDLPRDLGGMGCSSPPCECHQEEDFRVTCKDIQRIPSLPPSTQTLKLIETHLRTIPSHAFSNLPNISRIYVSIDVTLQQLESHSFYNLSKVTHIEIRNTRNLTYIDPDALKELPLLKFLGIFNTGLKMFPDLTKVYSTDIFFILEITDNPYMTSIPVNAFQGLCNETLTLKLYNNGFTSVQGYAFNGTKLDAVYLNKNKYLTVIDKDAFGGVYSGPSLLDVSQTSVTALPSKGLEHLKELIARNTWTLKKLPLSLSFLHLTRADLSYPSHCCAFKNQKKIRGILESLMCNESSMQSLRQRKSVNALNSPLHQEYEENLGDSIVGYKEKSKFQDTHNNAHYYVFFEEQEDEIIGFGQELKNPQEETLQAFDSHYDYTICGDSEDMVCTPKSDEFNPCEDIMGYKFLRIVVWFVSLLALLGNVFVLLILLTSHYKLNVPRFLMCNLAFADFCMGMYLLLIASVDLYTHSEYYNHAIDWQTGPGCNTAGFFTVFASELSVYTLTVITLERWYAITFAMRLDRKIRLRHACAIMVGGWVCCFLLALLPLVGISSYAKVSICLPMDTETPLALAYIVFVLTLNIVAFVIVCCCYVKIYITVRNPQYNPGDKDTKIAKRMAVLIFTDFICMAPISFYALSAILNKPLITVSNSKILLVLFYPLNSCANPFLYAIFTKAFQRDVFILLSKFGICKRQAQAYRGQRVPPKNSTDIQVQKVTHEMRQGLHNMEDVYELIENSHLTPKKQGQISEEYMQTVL
Chain of Estrogen receptor beta (Homo sapiens) (Q92731 whole entry, looked up): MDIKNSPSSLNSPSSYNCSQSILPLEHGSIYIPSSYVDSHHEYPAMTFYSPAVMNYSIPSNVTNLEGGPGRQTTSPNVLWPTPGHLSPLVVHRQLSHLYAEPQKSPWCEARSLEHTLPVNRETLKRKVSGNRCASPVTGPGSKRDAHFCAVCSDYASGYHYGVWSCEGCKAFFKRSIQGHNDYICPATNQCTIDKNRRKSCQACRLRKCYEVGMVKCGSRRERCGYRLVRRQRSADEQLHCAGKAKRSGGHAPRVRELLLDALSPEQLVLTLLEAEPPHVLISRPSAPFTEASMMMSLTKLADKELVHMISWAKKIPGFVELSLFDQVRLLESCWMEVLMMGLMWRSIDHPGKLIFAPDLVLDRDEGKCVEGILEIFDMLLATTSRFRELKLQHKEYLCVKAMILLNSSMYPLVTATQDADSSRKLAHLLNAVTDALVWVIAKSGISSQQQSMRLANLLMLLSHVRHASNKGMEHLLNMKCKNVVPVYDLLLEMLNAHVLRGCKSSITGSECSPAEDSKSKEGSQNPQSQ

O=C(O)Cc1ccc(CCNS(=O)(=O)c2ccc(Cl)cc2)cc1
not listed: [19]
inactive: all other assays above

Cc1c(NC(C)C)c(=O)n(-c2ccccc2)n1C
not listed: [9]
inactive: all other assays above

Nc1nc2c(ncn2COC(CO)CO)c(=O)[nH]1
not listed: [8] | [15]
inactive: all other assays above

CCOC(=O)[C@H](CCc1ccccc1)N[C@@H](C)C(=O)N1[C@H](C(=O)O)C[C@@H]2CCC[C@@H]21
not listed: [15] | [19]
inactive: all other assays above

CCOC(=O)c1cccc(N)c1
not listed: [4] | [8]
inactive: all other assays above

Cc1cccc(C)c1NC(=O)C(C)N (stereo unspecified)
not listed: [8] | [9] | [10] | [11]
inactive: all other assays above

C=C[Si](OC(=C)C)(OC(=C)C)OC(=C)C
not listed: [9] | [19]
inactive: all other assays above

CCCCCCOC(=O)CCCCC(=O)OCCCCCC
not listed: [13] | [19]
inactive: all other assays above
